Over roughly 35,000 sequences, “fluorescence intensity (a.u.)” has its median near 10,000; the highest 2% begin near 52,000. Only a selection was taken, and the highest values are over-represented in it overall.

We go through 44 sequences from article PMC7819943, “Rice protein-binding microarrays: a tool to detect cis-acting elements near promoter regions in rice”.

In the test the target is T1, OsWOX13 (Oryza sativa, UniProt Q5QMM3 1-267).
T1 sequence: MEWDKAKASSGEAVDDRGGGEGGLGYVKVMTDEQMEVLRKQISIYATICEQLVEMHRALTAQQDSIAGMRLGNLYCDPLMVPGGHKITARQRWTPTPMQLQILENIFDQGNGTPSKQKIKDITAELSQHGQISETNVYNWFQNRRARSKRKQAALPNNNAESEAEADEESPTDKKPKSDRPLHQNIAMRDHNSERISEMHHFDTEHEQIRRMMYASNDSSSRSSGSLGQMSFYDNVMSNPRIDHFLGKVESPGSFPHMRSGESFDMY
As to the kind of experiment: protein-binding microarray (RPBM); PBS, 2% BSA, 51.3 ng/ul salmon testes DNA, 50 uM zinc acetate, 200 nM TF, 25 C, 1 h; high values mean tight binding. Particulars: protein: recombinant; tags: N-terminal polyhistidine and DsRed monomer fusion (pET32a); label: CyDye5-dUTP incorporated in the synthesized complementary strand; 3' TTTTT single-stranded linker to array surface; dsDNA, one strand shown. The essentials:
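Polyhistidine-tagged DsRed fusions of transcription factors, joined at the N-terminus, were expressed in E. coli BL21-CodonPlus and isolated on Ni–NTA. They were incubated at 200 nM for 1 h at 25 °C on a custom Agilent array, double-stranded and BSA-blocked, in PBS with 2% BSA, salmon testes DNA and 50 µM zinc acetate. The binding signal is per-feature fluorescence intensity (arbitrary units) read on an Axon 4000B scanner after washing.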
“AGGATTGTTTCTGATGATTTGGGCCCGGAAAGACATAAGGCGGAGTCACCTAGTGCAG”: the binding signal is 7510 fluorescence intensity (a.u.).

For “AATAATTAATTAATCATAGCTTGCAACTGCATATGTAGGGCGGAGTCACCTAGTGCAG”, the binding signal was 56700 fluorescence intensity (a.u.). Under “CGCCCACTGAATTAATCAATCAGTAAAGCTGCCACCGTGCCGGAGTCACCTAGTGCAG” stands 39100 fluorescence intensity (a.u.); under “ATTAATTACGCGCTAATCGTTGCTCCGTTTTCCGTGCAAACGGAGTCACCTAGTGCAG”, 11400 fluorescence intensity (a.u.). For “TAATAGATAGATAGATAGATAGATAGATTAGTAATTTAGACGGAGTCACCTAGTGCAG”, the binding signal is 30600 fluorescence intensity (a.u.). With “GTGATGATTTATTTTCGAACTATCTAGCTATTTATCTAGACGGAGTCACCTAGTGCAG”, the binding signal is 9370 fluorescence intensity (a.u.). In the case of “CCACCTCTAATGAAGAGGTGATTGCAACCATTCATCTCTTCGGAGTCACCTAGTGCAG” it was 12000 fluorescence intensity (a.u.); in that of “CCAAATTACAACAAATATAATTTTACTTAATCCAAAGTAACGGAGTCACCTAGTGCAG”, 8310 fluorescence intensity (a.u.); in that of “TCACCTTGATTTCAATCATTGGACAAGTGTCCTAGAAAGTCGGAGTCACCTAGTGCAG”, 55300 fluorescence intensity (a.u.). In the case of “CAAATTGAAGAGGATGCATGAATTGGATTTGCAGGAGAAGCGGAGTCACCTAGTGCAG” it was 5250 fluorescence intensity (a.u.). Consider “TTGAAATTGGAGATGATGTGACTGAAAAGTTGTGTGTGTACGGAGTCACCTAGTGCAG”, for which the binding signal was 21000 fluorescence intensity (a.u.).

Regarding “ACTTGATTGAAATCGAAGCATCTGTTTTCGCGTGTTTGAGCGGAGTCACCTAGTGCAG”, the binding signal is 59900 fluorescence intensity (a.u.).

For “TCCTAGGTGATCTGGGTGATTGTGAGTGAGTTTTGTTTCGCGGAGTCACCTAGTGCAG”, the binding signal was 4180 fluorescence intensity (a.u.).

“TTCAAATTTAATGCAAAGATTAAGTTGATGAGAAACGACGCGGAGTCACCTAGTGCAG”: the binding signal was 6640 fluorescence intensity (a.u.). Take “AACCCAATAACGGTAACTGACAAAACGATGAAAACCAAACCGGAGTCACCTAGTGCAG”: the binding signal is 4460 fluorescence intensity (a.u.). For the sequence “AAACATTAATTTGTTTTATAATATATTATAAATGACTATACGGAGTCACCTAGTGCAG”, the binding signal is 15500 fluorescence intensity (a.u.). As for “CCAAAATATATTAATTAGCTCAGGTATGTACCCGCCCAATCGGAGTCACCTAGTGCAG”, the binding signal is 10700 fluorescence intensity (a.u.). Turning to “CCCGATTGACAAGCTGACTCAGCATGGAGGGACCCACATGCGGAGTCACCTAGTGCAG”, the binding signal is 37700 fluorescence intensity (a.u.). As to “GGTTAATTTGACATAAACAGCGTCAGAAATGTAGTTCATGCGGAGTCACCTAGTGCAG”, the binding signal was 57900 fluorescence intensity (a.u.). In the case of “CCCCATCGTCACTTATAATTTATGAATAAAACTTTTAGATCGGAGTCACCTAGTGCAG” it was 4840 fluorescence intensity (a.u.); in that of “GATTAATTAGATTTAATAAATTCATCTCGCAGTTTACAGGCGGAGTCACCTAGTGCAG”, 62200 fluorescence intensity (a.u.). “ACTATATAATTAAAATAGATTTCACCCGTTGCAACGCACGCGGAGTCACCTAGTGCAG”: the binding signal was 13300 fluorescence intensity (a.u.). For “TAATAATTATAATTAATTACCGGAGTTACTTATTCTAAACCGGAGTCACCTAGTGCAG”, the binding signal is 60400 fluorescence intensity (a.u.).

“TAAGCTAATTTGACCGCTGAAAGTGATGGAAAGCAAGCAACGGAGTCACCTAGTGCAG”: the binding signal was 4480 fluorescence intensity (a.u.). In the case of “TCCATTAACATTTGCCATTATCGTACTGACTTTCGTACGACGGAGTCACCTAGTGCAG”, the binding signal is 3710 fluorescence intensity (a.u.). As to “GAATCTTGAAATTGAGCTGATTAATTTTCTTCTTGTTGAGCGGAGTCACCTAGTGCAG”, the binding signal was 11800 fluorescence intensity (a.u.). As to “GAATGATTGTGGATGATGAAATAAATACTGCTCTTGTCAGCGGAGTCACCTAGTGCAG”, the binding signal is 33400 fluorescence intensity (a.u.).

Take “TTGTGAAATGTTGATGAGGCTGATTGAGCGAGAAGCAGTGCGGAGTCACCTAGTGCAG”: the binding signal is 20000 fluorescence intensity (a.u.).

On to “ATGATTGGAGTCAAATTGAACTTGTACTGATGTGGAGGAGCGGAGTCACCTAGTGCAG”, for which the binding signal is 53400 fluorescence intensity (a.u.). For the sequence “AACAAATAAATTACTATTAGAGTAGGATGTTCGGCAAAGTCGGAGTCACCTAGTGCAG”, the binding signal was 7390 fluorescence intensity (a.u.). Under “ATATTGATGTTAATGAATCTAAATAGATATATATGTCTAGCGGAGTCACCTAGTGCAG” stands 5520 fluorescence intensity (a.u.); under “GTAGACTGATCACAATCTTTATTAGAATCGTTTAAGACACCGGAGTCACCTAGTGCAG”, 6090 fluorescence intensity (a.u.); under “TCTAATTTATTAGAGCGCCACATGACGGCTTGAGAGCGTTCGGAGTCACCTAGTGCAG”, 19200 fluorescence intensity (a.u.). As for “TTCGTTCATCATCAATCAAAACATGGGACTATAAGGATTTCGGAGTCACCTAGTGCAG”, the binding signal is 7300 fluorescence intensity (a.u.). For the sequence “AGTCAGCTGATTTAAATATAAACAGGGGTAAGAATTTAAGCGGAGTCACCTAGTGCAG”, the binding signal was 15000 fluorescence intensity (a.u.).

In the case of “TATTTTGTAATCATTTGTTTTATATTTGAATTCCTGTCAGCGGAGTCACCTAGTGCAG”, the binding signal is 3710 fluorescence intensity (a.u.). As for “GGTAAATATAATAAATTATTGATCTAACAACTTGAAATTACGGAGTCACCTAGTGCAG”, the binding signal was 3460 fluorescence intensity (a.u.). For “AATGATCTGATGGATGTTCTCTCACGTTCAAATCAGAGGCCGGAGTCACCTAGTGCAG”, the binding signal was 8430 fluorescence intensity (a.u.). Turning to “CAATATTCTTTGACAGCTTCGATTGACATCTCACCTTATGCGGAGTCACCTAGTGCAG”, the binding signal was 9220 fluorescence intensity (a.u.). Consider “AGCTGCATATATTGATTGACAGGTGTACCGATTCCTTATGCGGAGTCACCTAGTGCAG”, for which the binding signal is 54400 fluorescence intensity (a.u.).

“TGGGTCATTTATTGATTATTGTATTATTGTTCCTTATATTCGGAGTCACCTAGTGCAG”: the binding signal is 10300 fluorescence intensity (a.u.). For the sequence “GTCAATTTAGATTGCCGCGCTTACAATTAGTTCTCAGGAACGGAGTCACCTAGTGCAG”, the binding signal is 15100 fluorescence intensity (a.u.). Turning to “ACAAAGTAATTGATTTCTTGTGTGAGGCCTTGTTTAGATCCGGAGTCACCTAGTGCAG”, the binding signal is 53400 fluorescence intensity (a.u.).

Turning to “AGTGATTAGATTAGTGAACTGATTAACATTTCTTGTGTTCCGGAGTCACCTAGTGCAG”, the binding signal was 64700 fluorescence intensity (a.u.).
